# Laboratory results reported in PubChem BioAssay (NCATS).
# Inconclusive results are not listed. Where a call stands in place of a potency, no number is given. Activity calls are given as the source filed them. Calls come from the whole dose curve; as a rule, active = well fitted inhibition curve with a large enough effect; inconclusive = small, poorly fitted or top-dose-only effect; inactive = no such curve, though single readings can be large or run the other way.
# Target: Retinaldehyde dehydrogenase 3 (Homo sapiens) (UniProt P47895)
# Assay: qHTS for Inhibitors of the Aldehyde Dehydrogenase Family (ALDH1A3) Primary screen (AID 2061315)
# Conditions: ALDH inhibition qHTS; series mostly up to 56 µM
row,SMILES,Potency
1,C[C@@H]1[C@H](O)[C@@H]2OC(=O)C3=C2[C@H](CCC3)[C@@]12C[C@@H](c1ccoc1)OC2=O,inactive
2,O=S(=O)(Nc1nccs1)c1ccc(NCc2ccccc2O)cc1,inactive
3,O=C(Nc1ccc(S(=O)(=O)Nc2nccs2)cc1)c1cccnc1,inactive
4,C=C[C@H]1C(O[C@@H]2O[C@H](CO)[C@@H](O)[C@H](O)[C@H]2O)OC=C2C(=O)N3CCc4c([nH]c5ccccc45)[C@H]3C[C@H]21 (stereo not given in full),inactive
5,O=C1CCc2cc(S(=O)(=O)Nc3ccncc3)ccc2N1,inactive
6,Cc1ccc(NS(=O)(=O)c2cc3c(cc2NC(C)C)NC(=O)CC3)cc1C,inactive
7,O=C(Nc1nc2cc(C(F)(F)F)ccc2s1)c1ccc(-c2cccc([N+](=O)[O-])c2)o1,inactive
8,COc1cccc(Nc2nn3c(=O)c4ccccc4nc3s2)c1,inactive
9,FC(F)(F)c1ccccc1-c1nc(NCc2ccc(-c3ccc4c(c3)OCO4)cc2)c2ccccc2n1,inactive
10,Clc1cccc(-c2ccc3ncnc(NCc4cccs4)c3c2)c1,inactive
11,COc1cccc(-c2ccc(=O)n(CC(=O)NCCc3ccccc3)n2)c1,inactive
12,O=C(NC(c1ccco1)c1cc(Cl)c2cccnc2c1O)c1ccsc1 (stereo not given),inactive
13,Cc1cccc(C)c1SC1=NS(=O)(=O)c2ccccc21,inactive
14,CCCCCNc1oc(-c2cccc3ccccc23)nc1C#N,inactive
15,O=C(O)c1ccc(-c2noc(-c3cccc(C(F)(F)F)c3)n2)cc1,inactive
16,Oc1cccc2cc(N3CCCC3)cnc12,inactive
17,O=C([C@@H](Cc1ccc(O[S+](=O)([O-])c2ccccn2)cc1)N[S+](=O)([O-])c1cccc2cccnc12)N1CCN(c2ccccc2)CC1,inactive
18,Cn1c2cc(B(O)O)sc2c2cnn(Cc3c(F)cccc3Cl)c(=O)c21,inactive
19,O=S(=O)(NC1CCC(CNS(=O)(=O)c2c(F)cccc2F)CC1)c1ccc2c(c1)OCCO2 (stereo not given),inactive
20,Cc1ccccc1NS(=O)(=O)c1ccc2c(c1)CCC(=O)N2,inactive

row,SMILES,Potency
1,Cc1ccc2nc3sc(C(=O)N4CCC(C(N)=O)CC4)cc3cc2c1,inactive
2,Cc1cc(NCc2ccc(NC(=O)Cc3ccc(Cl)c(Cl)c3)cc2)no1,inactive
3,O=C(Cc1ccc(Cl)c(Cl)c1)Nc1ccc(S(=O)(=O)Nc2ccccc2)cc1,inactive
4,Cc1cnc(NC(=O)c2ccc(-c3cccc([N+](=O)[O-])c3)o2)s1,inactive
5,O=C(Nc1ccc(-c2nc3ccccc3[nH]2)cc1)Nc1ccc2c(c1)OCCO2,inactive
6,Cc1ccc(OCCn2c(CCNC(=O)c3cccc4[nH]ccc34)nc3ccccc32)cc1,inactive
7,Oc1ccc(/C=C/c2ccccc2F)c2cccnc12,inactive
8,Cc1cccc(CNc2ncnc3ccc(-c4cccc(C)c4)cc23)c1,inactive
9,O=C(OCC#CCSc1nnc(-c2cccc3ccccc23)o1)c1sc2ccccc2c1Cl,inactive
10,N=c1c2c(ccn1CCc1ccccc1)Oc1ccc3ccccc3c1C2c1ccccc1 (stereo not given),inactive
11,CCCn1c(C)nc2c(N(C)CCN(C)C)nc(C)nc21,inactive
12,CCN(CC)CCn1c(-c2ccccc2)nc2c(N3CCOCC3)nc(C)nc21,inactive
13,Cc1cc2c(s1)c1cnn(Cc3c(F)c(F)cc(F)c3F)c(=O)c1n2C,inactive
14,CC(=O)O[C@@]12CO[C@@H]1C[C@H](O)[C@@]1(C)C(=O)[C@H](O)C3=C(C)[C@@H](OC(=O)[C@H](O)[C@@H](NC(=O)OC(C)(C)C)c4ccccc4)C[C@@](O)([C@@H](OC(=O)c4ccccc4)C12)C3(C)C (stereo not given in full),inactive
15,Cc1ccc(NS(=O)(=O)c2ccc3c(c2)CC(=O)N3C)cc1C,inactive
16,N#Cc1c(-c2ccc3ccccc3c2)no[n+]1[O-],inactive
17,C=C(NC(=O)C(=C)NC(=O)c1csc(C2=NC3c4csc(n4)C4NC(=O)c5csc(n5)C(C(C)(O)C(C)O)NC(=O)C5CSC(=N5)/C(=C/C)NC(=O)C(C(C)O)NC(=O)c5csc(n5)C3(CC2)NC(=O)C(C)NC(=O)C(=C)NC(=O)C(C)NC(=O)C(C(C)CC)NC2C=Cc3c(C(C)O)cc(nc3C2O)C(=O)OC4C)n1)C(N)=O (stereo not given),inactive
18,Cc1noc(C)c1C(=O)N1CCC2(CCCN(C(c3ccccc3)c3ccccc3)C2)CC1,inactive
19,COc1ccc(CN2C(=O)c3ccccc3NC2c2ccc(OC)c(COc3c(C)cc(NC(C)=O)cc3C)c2)cc1 (stereo not given),inactive
20,O=S(=O)(c1ccc(Br)cc1)N1CCN(S(=O)(=O)c2ccc3c(c2)OCCO3)CC1,inactive
